# Results with a measured potency or affinity are listed apart.
# Legend:
# Staphylococcus aureus = conditions: Concentration 20 uM; ASSAY_TEST Inhibition of Bacterial Growth; detection method Absorption (OD600); MEDIA CAMHB; plate type 384well; NBS; CORNING #3640; time 18 hr
# Escherichia coli = conditions: Concentration 20 uM; ASSAY_TEST Inhibition of Bacterial Growth; detection method Absorption (OD600); MEDIA CAMHB; plate type 384well; NBS; CORNING #3640; time 18 hr
SMILES,Inhibition (Staphylococcus aureus) [%],Inhibition (Escherichia coli) [%]
COC(=O)C1=C(C)NC(C)=C(C(=O)OC)C1c1ccccc1[N+](=O)[O-] [NIFEDIPINE],16.67,3.8
CN1CCC[C@H]1c1cccnc1 [NICOTINE],-15.48,6.98
CC(=O)OCC[N+](C)(C)C.[Cl-] [ACETYLCHOLINE CHLORIDE],11.31,4.11
COc1cc(N)c(Cl)cc1C(=O)NC1CN2CCC1CC2.Cl.O (stereo not drawn) [ZACOPRIDE HYDROCHLORIDE],-3.02,7.58
O=C(O)CCCc1ccc(N(CCCl)CCCl)cc1 [CHLORAMBUCIL],7.69,8.33
CC(C)NCC(O)c1ccc(O)c(O)c1.Cl (stereo not drawn) [ISOPROTERENOL HYDROCHLORIDE],7.54,-1.63
CC(=O)CC(c1ccccc1)c1c([O-])c2ccccc2oc1=O.[Na+] (stereo not drawn) [WARFARIN SODIUM],12.98,-2.34
NC1=NC(=O)C(c2ccccc2)O1 (stereo not drawn) [PEMOLINE],13.44,0.76
CC[C@@H]1/C=C/C=C/C[C@H](C)[C@@H](O)[C@](C)(O)C(=O)[C@H](C)[C@@H](O)[C@H](C)C(=O)[C@H](C)[C@@H](O)[C@H](C)/C=C/C(=O)O[C@H]2[C@@H](C)[C@@H](CC1)O[C@@]1(CC[C@@H](C)[C@@H](C[C@H](C)O)O1)[C@@H]2C,9.12,0.23
Brc1c(NC2=NCCN2)ccc2nccnc12 [BRIMONIDINE],7.02,-2.73
C[C@]12Cc3c[nH]nc3C[C@@H]1CC[C@@H]1[C@@H]2CC[C@@]2(C)[C@H]1CC[C@]2(C)O [STANOZOLOL],-5.12,3.01
Cl.FC(F)(F)c1cccc(N2CCNCC2)c1 [N- (3-TRIFLUOROMETHYLPHENYL)PIPERAZINE HYDROCHLORIDE (TFMPP)],-3.1,6.36
Cn1c(=O)c2nc[nH]c2n(C)c1=O.O [THEOPHYLLINE],-24.23,7.82
CC(=O)OC1C([N+]2(C)CCCCC2)C[C@H]2C3CC[C@H]4C[C@H](OC(C)=O)C([N+]5(C)CCCCC5)CC4(C)[C@H]3CCC12C.[Br-].[Br-] (stereo partly drawn),8.65,6.22
CC(=O)[C@H]1CC[C@H]2[C@@H]3CCC4=CC(=O)CC[C@]4(C)[C@H]3CC[C@]12C [PROGESTERONE],12.63,3.02
CC(C)[C@]12O[C@H]1[C@@H]1O[C@]13[C@]1(O[C@H]1C[C@H]1C4=C(CC[C@@]13C)C(=O)OC4)[C@@H]2O [TRIPTOLIDE],14.16,-9.75
Cl.NCCc1ccc(O)c(O)c1 [DOPAMINE HYDROCHLORIDE],8.23,-5.62
CN[C@@H]1C[C@@H](c2ccc(Cl)c(Cl)c2)c2ccccc21.Cl [INDATRALINE HYDROCHLORIDE],-18.12,7.7
c1ccc2c3c([nH]c2c1)CNCC3 [TRYPTOLINE],7.42,3.55
COc1ccc(CCN)cc1OC,8.89,-3.33
Cc1nnc2n1-c1ccc(Cl)cc1C(c1ccccc1)=NC2 [ALPRAZOLAM],16.72,0.08
CC(C)N(CCC(C(N)=O)(c1ccccc1)c1ccccn1)C(C)C.O=P(O)(O)O (stereo not drawn) [DISOPYRAMIDE PHOSPHATE],5.5,-2.32
CCN(C(C)=O)c1cccc(-c2ccnc3c(C#N)cnn23)c1 [ZALEPLON],2.73,4.96
C[C@]12CC[C@H](O)CC1=CC[C@@H]1[C@@H]2CC[C@]2(C)C(=O)CC[C@@H]12 [PRASTERONE],13.56,2.6

# From ChEMBL document CHEMBL4513141, “CO-ADD screening of NIH (USA) - Clinical Collection” (2021)
